# A selection: hits, their analogues and other compounds. The true share with any hit is near 15%.
# ALOX12 inh: ALOX12 (human) lipoxygenase inhibition; P18054; purified 12hLO, xylenol orange hydroperoxide absorbance; Potency, µM (series often up to 108 µM), for inactives: top-dose activity change, negative = inhibition, actives largely listed as inhibitors; 580,000 compounds, 1.1% hits; AID 1671190
#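 Hydroperoxide product was detected by ferrous iron/xylenol orange as the 573 to 405 nm absorbance ratio. Arachidonic acid at 40 uM (final) was turned over for 30 min at room temperature by 150 nM human 12hLO, pH 7.0 Hepes buffer, after 15 min compound preincubation.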
# VP16 counter: Gal4-VP16 reporter inhibition counter-screen; Drosophila S2 Gal4-VP16 UAS-luciferase, luminescence, 20 h; Potency, µM (doses to about 53.6 µM), without a hit: top-dose activity, negative = inhibition, most hits filed as inhibitors; 310,000 compounds, 3.5% hits;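 also: Gal4-VP16 expression switched on by copper sulfate through the metallothionein promoter; nearly all actives have a fitted effect of over 50% in size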
# ELG1 repair inh: ELG1-dependent DNA repair inhibition | 330,000 compounds, 2.3% hits | HEK293T ELG1-luciferase reporter, luminescence, 16 h; DNA damage induced by 5-fluorouridine | Potency, µM (top dose mostly 46.1 µM), without a hit: top-dose activity change, negative = inhibition, actives largely listed as inhibitors; also: nearly all actives have a fitted effect of over 55% in size
#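 In this reporter screen, reduction of luminescence relative to DMSO vehicle indicated activity. Compounds and 5-fluorouridine were added together to 2,000 cells per well, incubated for 16 hr at 37 °C, then developed with ONE-Glo.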
# TDP1 cell CPT: growth inhibition of DT40 Tdp1-/-;hTDP1 cells with camptothecin (screen for TDP1 inhibitors). 420,000 compounds, 12% hits. Potency, µM (doses to about 46.2 µM), inactives show at the top dose activity change, negative = growth inhibition, usual class: inhibitors. chicken DT40 Tdp1-/-;hTDP1 cells + 20 nM CPT, ATP luminescence, 48 h. AID 686979; also: nearly all actives have a fitted effect of over 55% in size
#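 Cell growth measured by CellTiter-Glo luminescence after a minimum 48 h, 37 C compound exposure with 20 nM CPT in Tdp1-knockout DT40 cells stably expressing hTDP1, seeded 400/well; qHTS titration format.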
# RORg inh: ROR gamma (mouse) transcription inhibition; P51450; Drosophila S2 Gal4-RORgamma UAS-luciferase reporter, 20 h; Potency, µM (series often up to 53.6 µM), for inactives: at the top dose activity change, negative = inhibition, most hits filed as inhibitors; 310,000 compounds, 5.4% hits; also: nearly all actives have a fitted effect of over 60% in size
# Target sequence (P51450 whole entry, looked up, the tested form may be a part): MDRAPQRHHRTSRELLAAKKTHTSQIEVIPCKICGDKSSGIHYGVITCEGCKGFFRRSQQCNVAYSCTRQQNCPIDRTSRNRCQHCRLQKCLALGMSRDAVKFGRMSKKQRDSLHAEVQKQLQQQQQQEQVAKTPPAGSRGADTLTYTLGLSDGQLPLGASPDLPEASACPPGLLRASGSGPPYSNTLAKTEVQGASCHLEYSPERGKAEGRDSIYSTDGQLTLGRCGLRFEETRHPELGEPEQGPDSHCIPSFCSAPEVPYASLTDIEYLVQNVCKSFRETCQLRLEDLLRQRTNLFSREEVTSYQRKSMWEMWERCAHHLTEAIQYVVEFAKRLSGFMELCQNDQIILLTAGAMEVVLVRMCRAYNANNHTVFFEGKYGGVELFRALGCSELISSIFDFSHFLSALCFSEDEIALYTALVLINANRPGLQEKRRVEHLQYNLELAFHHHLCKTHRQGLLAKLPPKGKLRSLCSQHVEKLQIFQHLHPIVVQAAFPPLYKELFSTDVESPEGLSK
#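 Luminescence from a UAS-regulated Photinus luciferase reporter in stably transfected Drosophila Schneider cells is measured; decreased signal marks ROR gamma inhibition. Fusion expression is induced by 700 uM copper sulfate for 20 hr.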
# TDP1 cell noCPT: qHTS for Inhibitors of human tyrosyl-DNA phosphodiesterase 1 (TDP1): qHTS in cells in absence of CPT; DT40 Tdp1-/- hTDP1 cells, no CPT, ATP luminescence, 48 h; Potency, µM (series often up to 46.2 µM), for inactives: at the highest dose activity change, negative = growth inhibition, usual class: inhibitors; 420,000 compounds, 15% hits; AID 686978, 2013; also: nearly all actives have a fitted effect of over 55% in size
#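 Seeded 400 DT40-hTDP1 cells/well (vehicle DMSO, no 20 nM CPT); pinned compounds; ≥48 hr at 37 °C; CellTiter-Glo luminescence as viability measure.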
# The depositor's hits bear a star; ? = inconclusive; / = not tested or not shown; [ ] = remark or other dose. Calls follow the shape of the dose curve; as a rule, active = well fitted curve in the direction sought with a large enough effect; inconclusive = small, poorly fitted or top-dose-only effect, or another doubt; inactive = no such curve, though single readings can be large; an effect the other way counts as inactive or inconclusive. % is scaled to controls: 0 for no effect and ±100 for the full control effect; potency is read from the fitted curve at half-maximal effect.
SMILES,ALOX12 inh,VP16 counter,ELG1 repair inh,TDP1 cell CPT,RORg inh,TDP1 cell noCPT
COc1ccccc1Nc1nc(NCCC(C)C)nc(N)c1[N+](=O)[O-],?,0.9%,20.6µM*,?,-18.6%,18.4µM*
O=C(Nc1ccc(F)cc1)c1cccc(N2C(=O)C3C4CCC(C4)C3C2=O)c1 (stereo not given),-11.5%,3.4%,?,?,?,23.1µM*
CCOc1ccc(NC(=O)Cn2c(Nc3cc(C)cc(C)c3)nc(C)cc2=O)cc1,35.5µM*,/,/,/,/,/
COc1nc(-c2ccc(OC)c3ncccc23)ncc1F,-5.3%,/,/,/,/,/
Cc1[nH]n(-c2ccccc2)c(=O)c1/C=N/NC(=O)C(C)C,?,3.16µM*,-13.7%,14.6µM*,6.31µM*,?
CCOc1ccccc1NC(=O)C1CC(=O)N(c2n[nH]c3ccccc23)C1 (stereo not given),47.2%,/,/,/,/,/
C#CCOc1ccc(-c2nnc(Nc3ccc(NC(C)=O)cc3)c3ccccc23)cc1,-2.1%,/,/,?,/,16.4µM*
CCc1cc2c(=O)nc3n(c2s1)Cc1ccccc1/C3=C(/O)c1ccccc1Cl,-36.2%,19.6%,-1.0%,8.2µM*,?,8.2µM*
OC(CN1CCCCC1)Cn1c2ccccc2c2cc(Br)ccc21 (stereo not given),0.0%,-1.5%,-4.9%,16.4µM*,-12.8%,16.4µM*
Cc1c(NC(=O)c2ccc(Br)o2)cccc1-c1nc2ccccc2o1,3.0%,/,/,25.9µM*,/,23.1µM*
S=C(c1ccc(-c2ccccc2Cl)o1)N1CCCCC1,?,?,?,?,?,16.4µM*
Cc1nc2cc(Cl)ccc2n1-c1ccccc1,0.0%,-21.6%,/,-27.3%,15.8µM*,-12.0%
Cc1ccc(Cl)cc1NC(=O)C(=O)NCCc1sc(-c2ccc(F)cc2)nc1C,-27.8%,/,/,?,/,?
C(=N\Nc1cccc2cccnc12)/c1c[nH]c2ccccc12,31.6µM*,/,/,/,/,/
Cc1cc(C(=O)C(C)OC(=O)c2ccc(NC(=O)CC#N)cc2)c(C)n1-c1ccc(OC(F)F)cc1 (stereo not given),467.6%,/,23.5%,23.1µM*,/,11.6µM*
CCC(=O)c1ccc(OCC(=O)OCC(=O)c2c(N)n(C)c(=O)n(C)c2=O)cc1,39.5%,/,?,-7.1%,/,-3.8%
O=C(Nc1ccccc1)Nc1sccc1-c1nc2ccccc2s1,0.0%,4.1%,-8.8%,17.4%,7.94µM*,-6.4%
NC(=O)CC(NC(=O)c1ccccc1)c1ccc(N2CCCCCC2)c([N+](=O)[O-])c1 (stereo not given),-5.1%,?,7.4%,?,24.1%,11.6µM*
Cc1ccc(C(=O)COC(=O)C(C)N2C(=O)C3C4C=CC(C4)C3C2=O)cc1 (stereo not given),0.3%,8.0%,-1.0%,2.9%,?,-7.6%
Cc1cccc(-n2c(=O)c3ccccc3n(Cc3ccccc3)c2=O)c1,-19.8%,/,/,23.1µM*,/,?
Cc1cccc(-n2c(SCc3cc(=O)n4ccsc4n3)nc3ccccc32)c1,-2.6%,-1.0%,?,13µM*,?,16.4µM*
Cc1cc2nnc(SCC(=O)NCc3ccco3)n2c2ccccc12,31.5%,/,/,4.61µM*,/,4.61µM*
CC(=O)NS(=O)(=O)c1ccc(N=c2ssc3c2-c2ccc(C)cc2NC3(C)C)cc1,15.8µM*,-12.0%,-12.3%,-27.5%,?,?
CCOc1cc(NC(=O)C2CC2)c(OCC)cc1NC(=O)c1cccc(F)c1,2.7%,-11.8%,-4.4%,-6.0%,5.6%,-20.4%
CS(=O)(=O)c1cccc(OC(=O)/C=C/c2cccc(OCc3ccccc3)c2)c1,-12.9%,/,/,/,/,/
SMILES,ALOX12 inh,VP16 counter,ELG1 repair inh,TDP1 cell CPT,RORg inh,TDP1 cell noCPT
CC(C)n1cc(-c2cc(C(=O)N3CCC(C)(C)C3)c3ccc(F)cc3n2)cn1,2.2%,/,/,/,/,/
CC(Sc1ncnc2nc[nH]c12)C(=O)Nc1ccc(Oc2ccccc2)cc1 (stereo not given),5.5%,/,/,/,/,/
O=C(COc1ccc(Cl)cc1C1CCCCC1)NCCc1nnc2ccccn12,6.7%,/,/,/,/,/
Cn1cnc([N+](=O)[O-])c1Oc1ccccc1,8.3%,-20.4%,21.6%,18.4µM*,-16.4%,?
CC(C)CC1C(=O)N(Cc2cn(CC3CCCCC3)nn2)CCS(=O)(=O)N1Cc1ccc(-c2cccc(CO)c2)cc1 (stereo not given),?,/,/,20.6µM*,/,23.1µM*
CC(C)(C)n1nnnc1C(c1cc2ccccc2o1)N(Cc1ccccc1)Cc1ccccc1 (stereo not given),10.5%,/,/,?,/,?
COc1ccc2c(c1)cc(C(=O)N/N=C/c1c(O)c(C(=O)O)cc3ccccc13)n2C,?,17.8µM*,14.2%,-13.5%,11.2µM*,2.6%
FC1(F)C[C@@H](c2nnc(C3CC3)o2)N(C2CCSCC2)C1,-10.6%,/,/,/,/,/
COc1ccccc1CNC(=O)c1csc(NC2CC2)n1,-23.8%,/,/,/,/,/
CSc1ccc(CN(C)C(=O)c2cccc(S(=O)(=O)N3CCN(Cc4ccccc4)CC3)c2)cc1,5.7%,/,?,16.4µM*,/,13µM*
Cc1ccc2nc(-c3ccc(NC(=O)COC(=O)c4ccc(Br)o4)cc3)sc2c1,-3.6%,3.98µM*,?,?,0.282µM*,?
COc1cccc(S(=O)(=O)NCc2ccc(C(=O)N3CCN(c4ccccc4OC)CC3)cc2)c1,-0.3%,-2.2%,?,/,-31.5%,/
CN1/C(=C/C2CC(=O)N(c3ccc([N+](=O)[O-])cc3)C2=O)C(C)(C)c2ccccc21 (stereo not given),?,-10.3%,1.1%,-6.1%,-39.1%,-27.8%
O=C(O)c1ccccc1N1C(=O)C2C3CCC(C3)C2C1=O (stereo not given),-0.3%,-3.5%,3.4%,-4.1%,-1.1%,-26.3%
COc1ccc(-c2cc(C(F)F)n3ncc(C(=O)N4CCCc5ccccc54)c3n2)cc1,5.4%,-2.5%,-18.6%,-27.1%,-1.4%,?
COc1ccc(-c2cc(C(F)(F)F)nc(S(=O)(=O)CCCC(=O)Nc3ccccc3C(F)(F)F)n2)cc1OC,?,/,/,1.16µM*,/,2.06µM*
COCC(C)N(C)C(=O)c1ccc2c(c1)NC(=O)CS2 (stereo not given),2.2%,/,/,/,/,/
CCC(NC(=O)c1ccc(N(C)C)cc1)c1ccc(C)cc1 (stereo not given),-25.4%,/,/,/,/,/
Cc1sc2ncnc(N3CCC(C(=O)N(C)CC(=O)Nc4ccccc4Cl)CC3)c2c1C,17.6%,/,7.3µM*,16.4µM*,/,23.1µM*
